For 60 compounds, inhibition results are on record in PubChem BioAssay AID492956 (The Scripps Research Institute Molecular Screening Center, 2010).

Hit rate of the full screen: of about 340,000 compounds, about 3,300 (0.97%) were called active.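 How the source made its calls: active means inhibition above the mean over all tested compounds plus 3 SD (cut at about 30% in these data); inactive means the rest.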 The entries come from a sample that favours actives as a whole.

This assay deals with Platelet-activating factor acetylhydrolase 2, cytoplasmic (Homo sapiens) (UniProt Q99487). Nature of the assay: PAFAH2 enzyme inhibitors, primary screen, biochemical, fluorescence polarization, human (AID 492956).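 Further: inhibitors block probe labeling of enzyme so polarization drops; 0% = enzyme with DMSO and 100% = wells lacking PAFAH2 protein.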 As to conditions: recombinant PAFAH2, FP-rhodamine activity probe, at 3.39 µM, active compounds read high.
For orientation: inhibition means the change of the read-out against control, counted positive when it falls. As for `Cc1cc(C(=O)COc2ccccc2Cl)c(C)n1C1CC1`, the inhibition is 0.58% (inactive). With `COc1ccc(C(C[N+](=O)[O-])n2nc(C)cc2C)cc1` (stereo not given) the figure was 1.81% (inactive); with `CC1(C)C2CCC1(CS(=O)(=O)NCCc1c[nH]c3ccccc13)C(=O)C2` (stereo not given), 4.84% (inactive). With `O=C(NCCC(=O)N1O[C@@H]2C=C[C@H]1C2)OCC1c2ccccc2-c2ccccc21` the figure was 2.94% (inactive).

Take `CCC(=O)Nc1ccc(C(=O)NNC(=O)c2ccc(Cl)cc2)cc1`: the inhibition is -2.08% (inactive). Consider `O=C1NCC(Nc2ccccc2)C(=O)N1` (stereo not given), for which the inhibition is 7.66% (inactive). Next, `COc1ccccc1CSc1ncc(-c2ccc([N+](=O)[O-])cc2)[nH]1`: 12% (inactive). Turning to `CC1(C)CC(O)C(CCC(O)c2ccccc2)C(C)(C)N1` (stereo not given), the inhibition is 4.72% (inactive).

As for `O=C(OCc1nc2ccccc2[nH]1)C1CCCCC1`, the inhibition is 59.9% (active).

Take `CC(=O)Nc1ccc(Nc2c([N+](=O)[O-])cc(S(C)(=O)=O)cc2[N+](=O)[O-])cc1`: the inhibition was 3.4% (inactive). With `CCc1ccc(C(=O)OCC(=O)Nc2cccc(S(=O)(=O)NC3=NCCCCC3)c2)cc1` the figure was 52.3% (active); with `CCOC(=O)C1CCN(c2c(Nc3cc(C)cc(C)c3)c(=O)c2=O)CC1`, 7.85% (inactive). With `C/C=C/C(=O)OCC(=O)Nc1ccc(F)cc1Cl` the figure was 26% (inactive); with `CN(CC(=O)Nc1ccc(OC(F)F)cc1)S(=O)(=O)/C=C/c1ccccc1`, 3.38% (inactive). With `COc1ccc(C(=O)C2CCCN(C(=O)c3cc4nc(C)cc(C)n4n3)C2)cc1F` (stereo not given) the figure was -3.28% (inactive); with `c1ccc(CSc2nnc(-c3ccco3)c(-c3ccco3)n2)cc1`, 57% (active). With `Cc1cc(OCCCC(=O)Nc2cc(S(=O)(=O)N3CCOCC3)ccc2N2CCOCC2)ccc1Cl`, the inhibition was 8.81% (inactive). With `Cc1ccc(C)c(NC(=O)C2Cc3ccccc3CN2C(=O)OCc2ccccc2)c1` (stereo not given) the figure was 5.89% (inactive). As for `O=C(COC(=O)/C=C/c1ccc(OC(F)F)cc1)NC1CCCCC1`, the inhibition is 59.9% (active).

In the case of `CCOC(=O)C1C(=O)C=C(c2ccc(OC)cc2)CC1c1ccco1` (stereo not given), the inhibition is 6.12% (inactive). For the compound `O=C(COC(=O)CCc1ccc(S(=O)(=O)N2CCOCC2)cc1)Nc1cccc(Cl)c1`, the inhibition is 0.83% (inactive). With `CCC(C)[C@H](NC(=O)N1CCn2c1nc1ccccc12)C(=O)NCc1ccc(OC)cc1` (stereo not given in full) the figure was 5.18% (inactive); with `CC(=O)Nc1ccccc1OC(=O)N1CCOCC1`, 7.14% (inactive). Consider `Cc1oc2cc(Br)c(O)c(Br)c2c1C(=O)c1ccccc1`, for which the inhibition is 59.6% (active). Take `OC(CN1C2=NCCCN2c2ccccc21)c1ccc(Br)cc1` (stereo not given): the inhibition was 9.07% (inactive). With `COCC1CCN(C(=O)c2ccc3oc(Cc4ccccc4)nc3c2)C1` (stereo not given) the figure was 58.9% (active).

Regarding `O=C1c2ccccc2NC(c2ccc(-c3cccc(Cl)c3)o2)N1O` (stereo not given), the inhibition was -3.11% (inactive). For `COc1ccc(C(=O)NCC(=O)N/N=C/c2ccc([N+](=O)[O-])o2)cc1OC`, the inhibition is 0.4% (inactive). Regarding `Cc1cccc(C2C3=C(CCCC3=O)N=C3c4ccccc4C(=O)C32)c1` (stereo not given), the inhibition is 9.45% (inactive).

For `O=C(O)c1ccccc1N=N/C(=N/Nc1cc(S(=O)(=O)O)ccc1O)c1ccccc1`, the inhibition is 50.6% (active). `CN1C(=O)[C@H]2[C@@H](/C=C/c3ccccc3)N3C(=O)CN(Cc4ccc(-c5ccccc5)cc4)C(=O)[C@@]3(C)[C@H]2C1=O`: the inhibition was 6.34% (inactive). With `CCCC(CCC(=O)OC)(C(=O)OCC)c1csc(N)n1` (stereo not given), the inhibition was 3.59% (inactive).

In the case of `COC(=O)c1cc(NC(=O)Cc2ccccc2[N+](=O)[O-])ccc1Cl`, the inhibition is 0.54% (inactive). In the case of `O=C(COC(=O)c1cccc(Cl)c1)NC1CCCCCCC1`, the inhibition is 82.5% (active). With `O=C(OCc1ccccc1F)c1ccc2c(c1)OCCO2` the figure was 14.7% (inactive). Next, `Clc1c(OCCCn2ccnc2)ccc2ccccc12`: 0.49% (inactive). Next, `C=CCN1C2CCCC1CC(NC(=S)Nc1cccc(OC)c1)C2` (stereo not given): 1.32% (inactive). Consider `CC(=O)NS(=O)(=O)c1ccccc1`, for which the inhibition is -3.11% (inactive).

As to `COc1ccccc1N1CC(C(=O)Nc2ccc(S(=O)(=O)N3CCOCC3)cc2)CC1=O` (stereo not given), the inhibition is 2.45% (inactive). `NC(=O)C1CCN(Cc2nc3c(Br)cc(Br)cc3c(=O)[nH]2)CC1`: the inhibition was -2.66% (inactive). For `Cc1ccc(NC(=O)C2CCCN2C(=O)OCc2ccccc2)cc1C` (stereo not given), the inhibition is -10.9% (inactive).

For `COCCNC(=O)c1snc2ccc(Cl)cc12`, the inhibition is -2.13% (inactive).

`Cc1noc(/C=C/c2ccco2)c1S(=O)(=O)N1CCC(C(=O)N2CCc3ccccc32)CC1`: the inhibition is -7.75% (inactive). With `O=C(COC(=O)c1ccncc1)Nc1ccc2c(c1)OCO2` the figure was 1.78% (inactive); with `COc1cc(NC(=O)COC(=O)c2ccc([N+](=O)[O-])s2)cc(OC)c1OC`, 36.9% (active). On to `COc1ccccc1NC(=O)N(O)C1(C#N)CCCCC1`, for which the inhibition was 17.2% (inactive). With `O=C1CCc2cc(S(=O)(=O)N3CCC(C(=O)NCc4ccccc4Cl)CC3)ccc2N1`, the inhibition was 7.4% (inactive). Next, `CONc1nc2nonc2nc1NOC`: 5.98% (inactive); `CC(C)C1C2=C(CC(C)(C)CC2=O)ON1c1ccccc1` (stereo not given): -5.16% (inactive). With `O=C(COc1ccccc1O)NC1CCCC1` the figure was 1.1% (inactive); with `O=C(COC(=O)c1ccc([N+](=O)[O-])o1)NC12CC3CC(CC(C3)C1)C2`, 59.8% (active). Next, `Cc1cccc(C(=O)OCC(=O)Nc2ccc(F)cc2)c1`: 84% (active). In the case of `CCn1cc(CN2CCN(CC(C)(C)C)C(CCO)C2)c2ccccc21` (stereo not given), the inhibition is 1.37% (inactive). As to `O=C(O)c1ccc(NN=CC2=C(N3CCOCC3)/C(=C/c3ccccc3)CC2)cc1`, the inhibition is 1.44% (inactive). With `CCOc1ccc(CCNC(=O)C2=C(C)C(=O)OC23CCC(C)CC3)cc1OCC` (stereo not given) the figure was 5.73% (inactive); with `Cc1cccc(NS(=O)(=O)c2ccc(C(=O)NCC(C)(C)N3CCOCC3)cc2)c1C`, -5.69% (inactive).

With `Cc1ccsc1C(=O)OCC(=O)NCCc1ccccc1`, the inhibition is 25.5% (inactive). With `Cc1ccc(-n2c(C)cc(C(=O)CN3C(=O)C(=O)N(C4CCCC4)C3=O)c2C)cc1` the figure was 4.94% (inactive); with `CC(=O)c1c(C)[nH]c(C(=O)OCC(=O)NCCC(C)C)c1C`, 30.4% (active). Next, `O=C(COc1ccc(Cl)cc1)Nc1ccc2c(c1)OCO2`: -4.53% (inactive).
